Here are results for 17 compounds from PubChem BioAssay (NCATS).

Records with an inconclusive call do not appear. The source made the active and inactive calls. Calls follow the shape of the dose curve; as a rule, active = well fitted curve in the direction sought with a large enough effect in the signal ratio, with a control signal flat (not every such curve was filed as active); inconclusive = small, poorly fitted or top-dose-only effect, or effect the other way, or a change in a side signal; inactive = no such curve, though single readings can be large or run the other way; the % refers to the signal ratio.

The target of the test is Tyrosine-protein phosphatase non-receptor type substrate 1 (Homo sapiens) + Leukocyte surface antigen CD47 (Homo sapiens) (UniProt P78324+Q08722). The experiment in a line: CD47-SIRPalpha protein protein interaction - LANCE assay qHTS validation (AID 1347057). The settings on record: Recombinant CD47-His / biotin-SIRPalpha, TR-FRET ratio; series mostly up to 38.3 µM. From the text: SIRPalpha is a myeloid cell expressed immunomodulatory receptor that binds the tumor expressed immune checkpoint CD47. Therapeutic disruption of this interaction leads to immune-mediated tumor rejection. This assay was used to quantitate CD47-SIRPalpha binding biochemically and evaluate chemical libraries for novel CD47-SIRPalpha inhibitors. To recapitulate the biological interaction of CD47 and SIRPalpha, we designed expression constructs to produce their recombinant, soluble, extracellular interaction domains. CD47 was produced with an N-terminal 6His tag. SIRPalpha was produced with an N-terminal Avi-Tag for site-specific biotin incorporation. The CD47-SIRPalpha interaction was measured by TR-FRET using affinity tag linked reagents (anti-6His-Eu donor and streptavidin-APC acceptor). SIRPalpha without biotin incorporation was used as a positive control inhibitor.
Tyrosine-protein phosphatase non-receptor type substrate 1 (Homo sapiens) + Leukocyte surface antigen CD47 (Homo sapiens), sequence (P78324 whole entry, looked up, the tested form may be a part): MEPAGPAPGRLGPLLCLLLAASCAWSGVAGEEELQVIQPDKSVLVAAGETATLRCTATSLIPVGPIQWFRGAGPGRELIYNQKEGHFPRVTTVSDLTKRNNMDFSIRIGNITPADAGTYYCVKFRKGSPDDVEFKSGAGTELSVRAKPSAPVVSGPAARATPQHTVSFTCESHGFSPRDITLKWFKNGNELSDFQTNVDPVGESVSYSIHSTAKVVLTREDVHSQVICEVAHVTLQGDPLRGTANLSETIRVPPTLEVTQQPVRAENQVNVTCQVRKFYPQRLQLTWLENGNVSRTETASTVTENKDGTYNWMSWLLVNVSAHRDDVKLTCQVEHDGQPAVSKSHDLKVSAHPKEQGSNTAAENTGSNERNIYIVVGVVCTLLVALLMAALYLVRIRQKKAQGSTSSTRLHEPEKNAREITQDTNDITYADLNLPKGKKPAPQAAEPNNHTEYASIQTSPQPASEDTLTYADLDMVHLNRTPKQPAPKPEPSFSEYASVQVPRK
Tyrosine-protein phosphatase non-receptor type substrate 1 (Homo sapiens) + Leukocyte surface antigen CD47 (Homo sapiens), sequence (Q08722 whole entry, looked up, the tested form may be a part): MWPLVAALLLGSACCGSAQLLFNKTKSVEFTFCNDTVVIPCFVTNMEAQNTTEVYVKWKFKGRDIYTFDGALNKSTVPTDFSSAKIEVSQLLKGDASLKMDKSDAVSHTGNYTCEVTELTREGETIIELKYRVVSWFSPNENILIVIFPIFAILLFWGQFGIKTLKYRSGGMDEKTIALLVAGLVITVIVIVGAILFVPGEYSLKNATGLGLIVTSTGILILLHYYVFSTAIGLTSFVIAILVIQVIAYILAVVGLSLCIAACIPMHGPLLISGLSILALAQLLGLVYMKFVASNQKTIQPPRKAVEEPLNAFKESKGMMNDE
PROTOCOL TABLE (as described by Miller, T. et al. 2019)
SEQUENCE No. (e.g., 1, 2, 3, etc.); […] (e.g., Cells, Incubation, Reagent, etc.); VALUE and DESCRIPTION.
1a. Reagent. 3 uL CD47-His (12.5 nM) and Anti-His Eu Donor reagent (3 nM) added to respective wells in Assay buffer; white/solid bottom high base, med bind 1536-well plates (Greiner 789075)
1b. Reagent. 2 uL Assay buffer negative control for background fluorescence
2. Reagent. 23 nL library compounds (7-pt, 1:4 intraplate titration series) or DMSO control transferred by Pin Tool
3. Centrifuge. Centrifuge plate for 30 s at 1000 RPM
4. Incubation.#Incubate reagents at room temperature for 30 min, protected from light
5. Reagent. 2 uL SIRPalpha-biotin (100 nM) in Assay buffer
6. Incubation.#Incubate reagents at room temperature for 30 min, protected from light
7. Reagent. 1 uL SAV-APC (26 nM) acceptor reagent added to respective wells
8. Centrifuge. Centrifuge plate for 30 s at 1000 RPM
9. Incubation. Incubate reagents at room temperature for 30 min, protected from light
10. Detector. Measure Top TR-FRET on EnVision (Eu/APC filter set); calculate ratio Ch1/Ch2
1. Assay buffer composition.#Phosphate buffered saline (PBS; 10 mM Phosphate, 137 mM NaCl, and 2.7 mM KCl; pH 7.4), 0.05% IGEPAL CA-630
2. 23nL of […] library compounds (7 plates) or DMSO vehicle control transferred to 9 Greiner white/solid bottom high base, TC plates in 7 interplate 1:5 titrations (see Yasgar, A. et al. 2008) with Pintool. Two of the 9 plates are DMSO-only in compound field at beginning and end of compound library-treated plates.
10. Detector settings#Mirror = LANCE/DELFIA Dual Enh; Ex. Filter = UV2[TRF] 320; Em. Filter = APC 665; 2nd Em. Filter = Europium 615; Measurement h = 6.5; Ex. light (%) = 100; Delay = 60 us; Window t = 100 us; No. Seq. windows = 1; Time between flashes = 2000us; No. of flashes = 100; No. of flashes for 2nd detector = 100; Calculation: "Ratio Ch1/Ch2"
Background: TR-FRET usually uses a lanthanide donor and a delayed reading to cut background.
On to `CC(=O)[C@H]1CC[C@H]2[C@@H]3CCC4=CC(=O)CC[C@]4(C)[C@H]3CC[C@]12C`, for which the outcome was inactive. In the case of `CC1=C(C(=O)O)N2C(=O)[C@@H](NC(=O)C(N)c3ccccc3)[C@H]2SC1` (some centres not stated) it was “inactive”; in that of `CNS(=O)(=O)CCc1ccc2[nH]cc(C3CCN(C)CC3)c2c1`, “inactive”; in that of `CCN1CCCC1CNC(=O)c1cc(S(N)(=O)=O)ccc1OC` (configuration not stated), “inactive”. For the compound `Cc1ccc(S(=O)(=O)N[C@@H](Cc2ccccc2)C(=O)CCl)cc1`, the outcome was inactive. Take `CC(C)NCC(O)c1ccc(NS(C)(=O)=O)cc1` (configuration not stated): the result was inactive. In the case of `COc1cc2nc(N3CCCN(C)CC3)nc(NC3CCN(Cc4ccccc4)CC3)c2cc1OC` it was “inactive”. For the compound `OCc1ccc(-c2nn(Cc3ccccc3)c3ccccc23)o1`, the outcome was inactive. As to `COc1cc2ncnc(Nc3cccc(Cl)c3)c2cc1OC`, the outcome was inactive. As to `CC1CC2C3CCC4=CC(=O)C=C[C@]4(C)[C@@]3(F)[C@@H](O)C[C@]2(C)[C@@]1(O)C(=O)CO` (some centres not stated), the outcome was inactive. Turning to `CCN(CC)CCn1c(=O)c(Cc2ccc(OC)cc2)nc2ccccc21`, the result was inactive. For the compound `O=C(O)C1CCCN(CCC=C(c2ccccc2)c2ccccc2)C1` (configuration not stated), the result was inactive. Consider `N[C@@H](Cc1ccc(O)c(O)c1)C(=O)O`, for which the result was inactive. On to `NC(=O)c1ccc2[nH]ccc2c1`, for which the outcome was inactive. In the case of `Nc1nc(N)c2nc(CNc3ccc(C(=O)NC(CCC(=O)O)C(=O)O)cc3)cnc2n1` (configuration not stated) it was “inactive”. In the case of `NC(=O)c1cccc(N)c1` it was “inactive”; in that of `CCCCS(=N)(=O)CCC(N)C(=O)O` (configuration not stated), “inactive”.
